# Measurements reported in PubChem BioAssay AID651871 (Sanford-Burnham Center for Chemical Genomics, 2012).
# Tested on: HL-1
# Experiment: cardiomyocyte survival under oxidative or metabolic stress – cell-based, panel, H9c2 and HL-1, ATP luminescence, set 2, SAR follow-up (AID 651871);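 also: cells exposed to stressor for 2 h before ATP readout; reference of the scale not given here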
# Conditions: H9c2/HL-1 cardiomyocytes, 2-deoxyglucose stress, with 2-deoxyglucose
# [1] = run 9, at 79 µM (top of the series)
SMILES,activity (protection/inhibition) [1],"activity (protection/inhibition) (run 9, at 19.8 µM (top of the series))","activity (protection/inhibition) (run 9, at 39.5 µM (top of the series))"
COc1ccc2nc(-c3cc(OC)c(OC)c(OC)c3)cc(C(=O)NCC(=O)Nc3ccc(C(C)=O)cc3)c2c1,90%,,
COc1ccc2c(c1OC)C(=O)N1c3ccccc3C(=O)N(Cc3cccc(Cl)c3Cl)C21 (stereo not given),-7.08%,50.7%,55.4%
CCOC(=O)c1cccc(NC(=O)CNC(=O)c2cc(-c3cc(OC)c(OC)c(OC)c3)nc3ccccc23)c1,91.8%,,
